From PubChem BioAssay (EPA / NIEHS)
Several values for one entry are separate records, joined by “and”; a condition that tells them apart may be missing. Equal values may be shown once. Where a structure was tested more than once in an assay, its records may differ in their call. Activity calls are given as the source filed them. The calls were made as follows: active = hit-call score of the fitted dose curve at least 0.9, where 1 is the maximum; inactive = score below 0.9.

Legend:
[1] = APR_HepG2_P-H2AX_72hr: Apredica 72-hour HepG2 Assay for H2AX Phosphorylation (AID 2282916); conditions: imaging, actives raise or lower the signal;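 also: phospho-histone H2A.x immunostain intensity per cell marking DNA damage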
How it was run: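 HepG2 human liver cells were exposed for 72 hr to compounds at 0.39–200 uM (10 concentrations, duplicate per plate) in 0.5% v/v DMSO. Fixed, permeabilized cells were immunolabeled for phospho-histone H2A.x with Hoechst 33342 and imaged by HCS fluorescence; bidirectional fit versus DMSO.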

[2] = APR_HepG2_MitoMembPot_72hr: Apredica 72-hour HepG2 Assay for Mitochondrial Membrane Potential (AID 2282917); conditions: imaging, actives raise or lower the signal
How it was run: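 Membrane potential read by MitoTracker Red CMXRos (250 nM, 30 min, pre-fixation) fluorescence imaging of HepG2 after 72 hr exposure. Ten concentrations, 0.39–200 uM, duplicate wells, 0.5% DMSO; fitted in both directions against DMSO baseline.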

[3] = APR_HepG2_MitoticArrest_72hr: Apredica 72-hour HepG2 Assay for Mitotic Arrest (AID 2282918); conditions: high-content imaging, actives raise or lower the signal
How it was run: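 HepG2 cells treated 72 h at 0.39–200 uM, 0.5% DMSO final; formaldehyde-fixed, stained with Hoechst 33342 and phospho-histone H3 antibody, imaged by high-content fluorescence; bidirectional fit versus DMSO.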

[4] = APR_HepG2_MicrotubuleCSK_72hr: Apredica 72-hour HepG2 Assay for Microtubule CSK Stabilty (AID 2282919); conditions: HepG2 microtubule cytoskeleton, high-content imaging, actives raise or lower the signal
How it was run: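 Read-out is tubulin fluorescence intensity from high-content imaging of HepG2 cells, with nuclei identified by Hoechst 33342. Treatment lasts 72 h at 0.39–200 uM, and curves are fitted bidirectionally against the DMSO negative control.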

[5] = APR_HepG2_StressKinase_72hr: Apredica 72-hour HepG2 Assay for Stress Kinase (AID 2282921); conditions: HepG2 stress kinase (phospho-c-Jun) imaging, actives raise or lower the signal
How it was run: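 Cells were exposed for 72 h to ten concentrations (0.39–200 uM, duplicate) at 0.5% v/v DMSO final, then fixed with 3.7% formaldehyde, permeabilized and immunostained for phospho-c-Jun (Cy3 secondary) with Hoechst nuclear counterstain.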

[6] = APR_HepG2_StressKinase_24hr: Apredica 24-hour HepG2 Assay for Stress Kinase (AID 2282922); conditions: HepG2 stress kinase (phospho-c-Jun) imaging, actives raise or lower the signal
How it was run: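 HepG2, 24 hr dosing, 0.39–200 uM in duplicate, 0.5% DMSO; formaldehyde fix (3.7%), 0.5% Triton X-100; anti-phospho-c-Jun + Cy3 secondary, Hoechst counterstain; ArrayScan imaging; bidirectional curve fit vs DMSO baseline.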

[7] = APR_HepG2_MitoMass_72hr: Apredica 72-hour HepG2 Assay for Mitochondrial Mass (AID 2282924); conditions: high-content imaging, actives raise or lower the signal;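 also: MitoTracker Red CMXRos stain intensity per cell imaged as mitochondrial mass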
How it was run: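 HepG2, 72 hr cmpd, 10 conc 0.39–200 uM in dup, DMSO 0.5% v/v. MitoTracker Red CMXRos 250 nM 30 min pre-fix; formaldehyde 3.7% fix 30 min RT. HCS imaging, gain/loss fit vs DMSO.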

[8] = APR_HepG2_NuclearSize_72hr: Apredica 72-hour HepG2 Assay for Nuclear Size (AID 2282925); conditions: high-content imaging, actives raise or lower the signal
How it was run: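 HepG2; cpd 0.39–200 uM, 10 conc, duplicate; 72 h; DMSO 0.5% v/v; fix 3.7% formaldehyde 30 min RT; Triton permeabilization; Hoechst 2 ug/mL; HCS imaging 20x; nuclear diameter; gain/loss fit vs DMSO.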

[9] = ATG_CRE_CIS: Attagene CIS-FACTORIAL HepG2 Assay for human cAMP Responsive Element (CRE) binding protein 3 (AID 2282926); conditions: HepG2 CRE cis-reporter, Attagene multiplexed mRNA; actives raise or lower the signal
How it was run: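 HepG2 cells transiently transfected with cis-element-driven multiple reporter transcription units; CRE reporter mRNA measured 24 h after dosing by RT-PCR, 6-FAM labelling, HpaI digestion and capillary electrophoresis. Bidirectional fit versus DMSO baseline.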

[10] = biological target: CCAAT/enhancer-binding protein beta (Homo sapiens) (UniProt P17676); test: ATG_C_EBP_CIS: Attagene CIS-FACTORIAL HepG2 Assay for human CCAAT/Enhancer Binding Protein (C/EBP) beta (AID 2282927); conditions: HepG2 Attagene cis-factorial transcription factor reporter; actives raise or lower the signal
How it was run: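 Endogenous C/EBPb-driven reporter transcripts measured in transfected human HepG2 cells at 24 h via RT-PCR and capillary electrophoresis of labelled fragments. Activity fitted in both directions relative to DMSO baseline.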

[11] = ATG_CMV_CIS: Attagene CIS-FACTORIAL HepG2 Assay for human CMV (Internal Marker) (AID 2282928); conditions: HepG2 CMV promoter reporter, transcription factor profiling; actives raise or lower the signal;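 also: endpoint acts as a background internal control marker rather than a target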
How it was run: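 HepG2 cells transiently transfected with multiple cis-regulated reporter units; 24 h compound exposure. Reporter mRNA quantified by RT-PCR, 6-FAM primer-extension labeling, HpaI digestion and capillary electrophoresis; bidirectional fitting against DMSO baseline.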

[12] = ATG_DR4_LXR_CIS: Attagene CIS-FACTORIAL HepG2 Assay for human Liver X Receptor (LXR), DR4 submotif (AID 2282929); conditions: HepG2 Attagene DR4 cis-reporter, mRNA transcription; actives raise or lower the signal
How it was run: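 HepG2 cells transiently transfected with cis-promoter-driven multiplexed reporter units (DR4 element) were dosed for 24 h. Reporter mRNA was quantified by RT-PCR, fluorescent primer extension, HpaI digestion and capillary electrophoresis; bidirectional fitting versus DMSO baseline.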

[13] = biological target: Aryl hydrocarbon receptor (Homo sapiens) (UniProt P35869); test: ATG_Ahr_CIS: Attagene CIS-FACTORIAL HepG2 Assay for human Aryl Hydrocarbon Receptor (Ahr) (AID 2282930); conditions: HepG2 AhR cis-factorial reporter transcription; actives raise or lower the signal
How it was run: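 Reporter mRNA levels, quantified by RT-PCR and fluorescent capillary electrophoresis, reflect endogenous AhR transcriptional activity in HepG2 cells carrying transfected cis-promoter reporter constructs. Readout at 24 h post-dose; gain or loss fitted against DMSO baseline.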

[14] = ATG_AP_1_CIS: Attagene CIS-FACTORIAL HepG2 Assay for human Activator Protein 1 (AP-1) (AID 2282931); conditions: HepG2 Attagene cis-factorial AP-1 reporter mRNA; actives raise or lower the signal
How it was run: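 HepG2 cells transiently transfected with cis-element-driven multiplex reporter units; 24 h compound exposure. Reporter mRNA quantified by RT-PCR, FAM-labelled fragments resolved by capillary electrophoresis; bidirectional fit versus DMSO baseline.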

[15] = ATG_AP_2_CIS: Attagene CIS-FACTORIAL HepG2 Assay for human Activator Protein 2 (AP-2) (AID 2282932); conditions: HepG2 AP-2 cis-reporter, Attagene transcription factor profiling; actives raise or lower the signal
How it was run: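 Step one: transient transfection of HepG2 with reporter transcription units. Step two: 24 h chemical exposure. Step three: RNA extraction, RT-PCR, labelled fragment analysis by capillary electrophoresis; DMSO serves as baseline.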

[16] = ATG_BRE_CIS: Attagene CIS-FACTORIAL HepG2 Assay for human Bone Morphogenetic Protein (BMP) Response Element (BRE) (AID 2282933); conditions: HepG2 BMP response element reporter, Attagene transcription factor profiling; actives raise or lower the signal
How it was run: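 Read-out: reporter mRNA induction quantified by RT-PCR and capillary electrophoresis after 24 h chemical exposure of transfected HepG2 cells. Endogenous factor activity on the BMP response element; gain or loss fitted against DMSO baseline.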

[17] = biological target: Retinoic acid receptor alpha (Homo sapiens) (UniProt P10276); test: ATG_DR5_RAR_CIS: Attagene CIS-FACTORIAL HepG2 Assay for human Retinoic Acid Receptor Alpha (RARE), DR5 submotif (AID 2282934); conditions: HepG2 Attagene cis-factorial RARE DR5 reporter, mRNA; actives raise or lower the signal
How it was run: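 Reporter transcripts from a DR5-regulated unit, measured via RT-PCR plus capillary electrophoresis, reflect endogenous RAR activity in transiently transfected human HepG2 liver cells. Exposure lasted 24 h; gain or loss of signal scored against DMSO.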

[18] = biological target: Transcription factor E2F1 (Homo sapiens) (UniProt Q01094); test: ATG_E2F_CIS: Attagene CIS-FACTORIAL HepG2 Assay for human E2F Transcription Factor 1 (AID 2282935); conditions: HepG2 Attagene cis-reporter, E2F reporter RNA transcripts; actives raise or lower the signal
How it was run: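 Total RNA from 24 h-treated, reporter-transfected HepG2 cells undergoes DNase I treatment, oligo(dT) reverse transcription, PCR and 6-FAM primer extension before capillary electrophoresis.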

[19] = APR_HepG2_p53Act_72hr: Apredica 72-hour HepG2 Assay for p53 Activation (AID 2282923); conditions: high-content imaging, actives raise or lower the signal;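 also: average cellular p53 protein immunofluorescence intensity in HepG2 cells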
How it was run: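 Cells were dosed for 72 hr with compounds at 0.39–200 uM in duplicate (final DMSO 0.5% v/v), then fixed in 3.7% formaldehyde, permeabilized with Triton X-100 and immunostained for p53 (Cy5) with Hoechst 33342 nuclear counterstain.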

Measured: AC50

Chain of Aryl hydrocarbon receptor (Homo sapiens) (P35869 whole entry, looked up): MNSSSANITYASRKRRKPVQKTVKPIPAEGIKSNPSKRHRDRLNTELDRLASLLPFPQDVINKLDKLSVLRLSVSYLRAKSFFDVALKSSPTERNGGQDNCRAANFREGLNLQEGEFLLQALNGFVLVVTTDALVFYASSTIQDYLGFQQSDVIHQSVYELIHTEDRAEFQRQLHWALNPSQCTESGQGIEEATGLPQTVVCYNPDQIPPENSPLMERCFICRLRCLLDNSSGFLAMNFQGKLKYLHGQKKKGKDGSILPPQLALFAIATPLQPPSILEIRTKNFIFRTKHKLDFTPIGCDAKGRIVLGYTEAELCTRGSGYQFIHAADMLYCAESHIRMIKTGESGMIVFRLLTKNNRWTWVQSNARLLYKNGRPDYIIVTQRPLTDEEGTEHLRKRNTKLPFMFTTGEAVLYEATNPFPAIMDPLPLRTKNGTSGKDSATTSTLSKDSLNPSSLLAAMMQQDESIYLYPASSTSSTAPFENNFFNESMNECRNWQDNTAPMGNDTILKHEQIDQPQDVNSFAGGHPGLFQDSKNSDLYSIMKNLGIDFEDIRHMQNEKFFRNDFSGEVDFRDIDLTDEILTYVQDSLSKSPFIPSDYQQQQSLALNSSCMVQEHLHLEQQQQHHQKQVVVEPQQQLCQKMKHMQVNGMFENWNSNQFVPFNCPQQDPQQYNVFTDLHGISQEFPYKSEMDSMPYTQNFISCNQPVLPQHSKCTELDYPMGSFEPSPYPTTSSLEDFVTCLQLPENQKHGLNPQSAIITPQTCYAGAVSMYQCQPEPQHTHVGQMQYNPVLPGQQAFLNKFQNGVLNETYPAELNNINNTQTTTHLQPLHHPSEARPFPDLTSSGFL
Chain of Retinoic acid receptor alpha (Homo sapiens) (P10276 whole entry, looked up): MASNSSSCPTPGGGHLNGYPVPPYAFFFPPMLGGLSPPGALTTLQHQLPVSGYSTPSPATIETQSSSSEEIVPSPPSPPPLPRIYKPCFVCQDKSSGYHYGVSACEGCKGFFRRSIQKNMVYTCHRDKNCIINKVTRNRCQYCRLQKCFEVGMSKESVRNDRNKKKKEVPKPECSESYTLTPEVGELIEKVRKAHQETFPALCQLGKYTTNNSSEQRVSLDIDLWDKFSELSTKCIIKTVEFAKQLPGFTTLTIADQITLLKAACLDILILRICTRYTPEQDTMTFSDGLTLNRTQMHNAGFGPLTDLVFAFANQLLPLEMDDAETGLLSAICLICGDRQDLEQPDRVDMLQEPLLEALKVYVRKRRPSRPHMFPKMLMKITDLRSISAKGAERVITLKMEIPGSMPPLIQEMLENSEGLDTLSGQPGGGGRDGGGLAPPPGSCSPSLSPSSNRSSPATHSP
Chain of CCAAT/enhancer-binding protein beta (Homo sapiens) (P17676 whole entry, looked up, the tested form may be a part): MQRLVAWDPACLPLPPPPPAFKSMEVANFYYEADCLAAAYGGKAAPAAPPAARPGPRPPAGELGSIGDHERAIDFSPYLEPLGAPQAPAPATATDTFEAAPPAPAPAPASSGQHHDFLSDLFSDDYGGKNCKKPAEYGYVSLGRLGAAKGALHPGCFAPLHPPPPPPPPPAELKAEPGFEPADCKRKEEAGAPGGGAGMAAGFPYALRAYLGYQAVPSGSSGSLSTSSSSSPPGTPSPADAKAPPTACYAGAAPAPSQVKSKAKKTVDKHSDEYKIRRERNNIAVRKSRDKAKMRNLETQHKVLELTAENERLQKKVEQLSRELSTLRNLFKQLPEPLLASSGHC
Chain of Transcription factor E2F1 (Homo sapiens) (Q01094 whole entry, looked up): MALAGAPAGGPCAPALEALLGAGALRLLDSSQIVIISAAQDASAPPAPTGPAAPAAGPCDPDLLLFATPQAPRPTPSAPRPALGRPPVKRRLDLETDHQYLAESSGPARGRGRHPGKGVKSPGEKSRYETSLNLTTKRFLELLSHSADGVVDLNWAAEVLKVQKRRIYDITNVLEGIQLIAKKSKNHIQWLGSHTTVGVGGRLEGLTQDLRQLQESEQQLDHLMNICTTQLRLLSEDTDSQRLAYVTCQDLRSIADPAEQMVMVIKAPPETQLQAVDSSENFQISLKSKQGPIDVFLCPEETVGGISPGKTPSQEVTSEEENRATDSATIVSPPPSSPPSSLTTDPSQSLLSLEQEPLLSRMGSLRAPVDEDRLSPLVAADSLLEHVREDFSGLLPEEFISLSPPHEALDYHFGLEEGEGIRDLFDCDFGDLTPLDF

Cc1ccccc1O
active: [14] 140 µM
not listed: [19]
inactive: all other assays above

Clc1ccc(Cl)cc1
not listed: [9] | [17] | [19]
inactive: all other assays above

Oc1ccc(C(c2ccc(O)cc2)(C(F)(F)F)C(F)(F)F)cc1
active: [11] 7.18 µM and 8.05 µM | [12] 11.1 µM and 12.8 µM and 8.79 µM | [13] 11.1 µM and 5.94 µM and 13.3 µM | [14] 11.1 µM [middle of 4 runs] | [16] 16 µM
inactive: [1] | [2] | [3] | [4] | [5] | [6] | [7] | [8] | [10] | [11] | [12] | [13] | [15] | [16] | [18]

CCC(C)(c1ccc(O)cc1)c1ccc(O)cc1
inactive: [1] | [6] | [19] | [8] | [10] | [11] | [13] | [14] | [15] | [16] | [18]
active: [5] 34.3 µM | [11] 56.5 µM and 56.1 µM and 23.2 µM | [12] 47.5 µM [middle of 4 runs] | [13] 58.9 µM | [14] 59.3 µM and 33.4 µM and 15.6 µM

Cc1ccccc1[N+](=O)[O-]
not listed: [9]
inactive: all other assays above

O=C(N[C@H]1CN2CCC1CC2)c1cc2ccoc2cn1
not listed: [17] | [19]
inactive: all other assays above

ClC1=C(Cl)[C@]2(Cl)[C@@H]3[C@H]4C[C@H]([C@@H]5O[C@H]45)[C@@H]3[C@@]1(Cl)C2(Cl)Cl
active: [12] 5.08 µM
not listed: [17] | [19]
inactive: all other assays above

CCOC(=O)C(O)(c1ccc(Cl)cc1)c1ccc(Cl)cc1
active: [1] 48.1 µM | [3] 48.5 µM | [8] 105 µM | [12] 8.72 µM | [13] 8.63 µM
not listed: [9] | [19]
inactive: all other assays above

CN(C)CCO
not listed: [17] | [19]
inactive: all other assays above

Cc1cc(O)ccc1Cl
not listed: [9] | [17] | [19]
inactive: all other assays above

c1ccc(-c2ccccc2)cc1
not listed: [9] | [17]
inactive: all other assays above
